# According to PubChem BioAssay (NCI):
# About 83,000 compounds went through this panel and 20% of them were active in at least one assay; those are over-represented in the sample as a whole.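 Activity criterion: percent growth below 10, measured after cells in 96-well plates were exposed to a single compound concentration for 48 hours.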 Values without a mark were called inactive. Calls of active or inactive are those of the source.
# Tested on: HS 578T breast
# Assay: NCI-60 one-dose screen, 48 h (100 = growth as untreated, 0 = no growth, -100 = all killed)
# Conditions: 1 µM
# Experimental: Growth inhibition of the HS 578T human tumor cell line is measured as a screen for anti-cancer activity. Cells are grown in 96 well plates and exposed to the test compound for 48 hours. Compounds are tested at a single concentration, which is 10^-5 M for most compounds. The reported endpoint is percent growth (GI% or GIPRCNT), where numbers from 0 - 100% represent growth inhibition, and numbers from -100% - 0 represent cell death. For example, a value of 40 represents 60% growth inhibition. A value of 0 means no net growth occurred over the course of the experiment. A value of -40 indicates 40% of cells at the beginning of the experiment died by the end of the experiment. A value of -100 means all cells are dead at the end of the experiment.
# NCI-60 Human Tumor Cell Lines Screen was performed using the standard one-dose NCI protocol, which is described in more detail at https://dtp.cancer.gov/discovery_development/nci-60/default.htm.
# Compounds with GIPRCNT values below 10 were considered active. Activity score was based on GIPRCNT using the following formula: […]
# Score is 0 for GIPRCNT values of 100 or above, 50 for GIPRCNT values of 0, and 100 for GIPRCNT values of -100.
row,SMILES,growth [%]
1,CC/C(=C(\c1ccc(O)cc1)c1ccc(OCCN(C)C(=O)COCCNC(=O)Cc2ccc3c(c2)CN([C@@H]2CCC(=O)NC2=O)C3=O)cc1)c1ccccc1,48.7

# Same assay, conditions: 10 µM
row,SMILES,growth
1,CC/C(=C(\c1ccc(O)cc1)c1ccc(OCCN(C)C(=O)COCCNC(=O)Cc2ccc3c(c2)CN([C@@H]2CCC(=O)NC2=O)C3=O)cc1)c1ccccc1,7.64% (active)

# Same assay, conditions: 10 µM unless noted
row,SMILES,growth
1,Fc1ccc(N2CC(Cn3c(C(F)(F)F)cc4c(Cl)ncnc43)C2)c(F)c1,55.1%
2,Oc1ccc(Cl)c(Nc2nc(SCCN3CCOCC3)nc3c2cnn3CC(Cl)c2ccc(Br)cc2)c1 (stereo not given),-15.5% (active)
3,COc1ccc(-c2nc3ccc(-c4nnc(SCc5ccccc5)o4)cc3[nH]2)cc1,-17.5% (active)
4,Cc1cccc(-c2ccccc2Oc2ccc3nnc(Cl)n3n2)c1,102%
5,COc1sc(/C=N/NC(=O)c2[nH]c3ccc(Br)cc3c2-c2ccccc2)cc1Br,20.7%
6,O=C(Cn1c(-c2ccccc2)nc2ccccc21)N=Nc1c(O)[nH]c2ccc(Br)cc12,-28.8% (active)
7,COc1ccc(N=Nc2c(N)nn3c(-c4cc5ccccc5oc4=O)ccnc23)cc1,29.1%
8,COc1ccc(/C=C/c2nc3ccccc3n3c(-c4cccc([N+](=O)[O-])c4)nnc23)cc1,12%
9,COC(=O)c1c(C(=O)OC)c2c3ccccc3c3ccccc3n2c1C(=O)C(C)(C)C,69.4%
10,COc1cc(C2CC(c3ccc(F)cc3)=Nc3c(N)nc(N)nc3N2)ccc1Oc1nc(Nc2ccc(F)cc2)nc(N(C)C)n1 (stereo not given),56%
11,CC(C)C[C@H](NC(=O)CNC(=O)C[C@H]1O[C@@H]2OC3(C)CC[C@H]4[C@H](C)CC[C@@H]([C@H]1C)[C@@]24O3)B(O)O,-5.03% (active)
12,Cc1cnc2ccc(Oc3ccccc3-c3ccccc3)nn12,120%
13,N#Cc1c(-c2ccc(F)cc2)nc(SCc2ccccc2)nc1N1CCNCC1,-45.6% (active)
14,CCOC(=O)c1ccc(NC(=S)NC(=O)c2ccc(NC(=O)C(C)C)cc2OC)cc1,86.7%
15,NC(=Nc1ccc(OCCCCCCCCn2cnnn2)cc1)c1ccccc1,22%
16,Cc1ccc(C2CC(c3ccc(NC(=O)Nc4ccccc4)cc3)=NN2c2ccc(S(N)(=O)=O)cc2)cc1 (stereo not given),-28.7% (active)
17,Fc1ccc(F)c(CNc2nc(SCCN3CCOCC3)nc3c2cnn3CC(Cl)c2ccc(Br)cc2)c1 (stereo not given),23.4%
18,COc1cc(C2CC(c3ccc(Cl)cc3)=Nc3c(N)nc(N)nc3N2)ccc1Oc1nc(Nc2ccc(F)cc2)nc(N(C)C)n1 (stereo not given),54%
19,CS(=O)(=O)Nc1cc(-c2ccc3ncnc(Nc4ccc(OCc5cccnc5)c(Cl)c4)c3c2)cnc1Cl,-25.3% (active)

row,SMILES,growth
1,c1n[nH]cc1-c1nc2ccc3cn[nH]c3c2c2c1CCCC2,53%
2,COc1cc(/C=C/C(=O)c2cnn(-c3cc(=O)[nH]c4ccc(Br)cc34)c2C)cc(OC)c1OC,54.1%
3,Nc1cc(-c2c[nH]c3ccc(Cl)cc23)nc2cc(-c3c[nH]c4ccccc34)nn12,-3.21% (active)
4,Cn1cc(-c2cc(N)n3nc(-c4c[nH]c5ccccc45)cc3n2)c2cc(Br)ccc21,-29.9% (active)
5,COc1cc(CNC(=O)[C@]23CCC(C)(C)CC2C2=CCC4[C@@]5(C)CCC(OC(C)=O)C(C)(C)C5CC[C@@]4(C)[C@]2(C)CC3)ccc1OCc1cn(-c2ccc(Cl)cc2Cl)nn1 (stereo not given in full),100%
6,Cc1cccc(NCC(=O)N2CCN(c3ncnc4c3cnn4-c3ccccc3)CC2)c1,60.4%
7,CCCCCCCCc1cccc(CC(=O)Nc2ccc(C)cc2C(=O)O)c1,89.8% [25 µM]
8,CCOc1ccccc1NC(=O)N/C(N)=N/c1nc2ccccc2s1,60.8%
9,Cc1ccc(S(=O)(=O)N(CCn2ccnc2[N+](=O)[O-])CCn2ccnc2[N+](=O)[O-])cc1,103%
10,O=c1[nH]c2ccccc2cc1CSc1ccccc1Nc1nccc(-c2ccc3c(c2)OCO3)n1,34.7%
11,Cc1cc(N=C(N)c2ccccc2)ccc1OCCCCCCCCn1ccnc1,13.6%
12,C=CCSc1nnc(-c2ccc(-c3nc4ccc(Cl)cc4[nH]3)cc2)o1,36.2%
13,Clc1ccc(-c2nc3c4c(-c5ccccc5)c(-c5ccccc5)n(Cc5ccccc5)c4ncn3n2)cc1,-8.15% (active)
14,COc1ccc2[nH]c(=O)c(CSc3ccccc3Nc3nccc(-c4ccc(Cl)cc4)n3)cc2c1,37.1%
15,COc1ccc2[nH]c(=O)c(CSc3ccccc3Nc3nccc(-c4ccc(C(F)(F)F)cc4)n3)cc2c1,42.5%
16,COC(=O)CSC1=C(C)C(=O)C(OC)=C(OC)C1=O,79.2%
17,O=C(N/N=C/c1occc1Br)c1[nH]c2ccc(Br)cc2c1-c1ccccc1,-28.4% (active)
18,CN1CCN(C(=O)Oc2cc3c(c4ccccc24)[C@H](CCl)CN3C(=O)c2cc3cc(OCCCN4CCC4)ccc3[nH]2)[C@H]2CSSC[C@H]21,-7.11% (active)
19,O=C(Nc1ccc(-c2ccc3c(c2)NC(=O)/C3=C\c2ccc[nH]2)cc1)Nc1ccc(Cl)c(C(F)(F)F)c1,39%
